# Laboratory results reported in the supplement of paper PMC12282887.
# ± gives the standard deviation of the averaged measurements.
# Legend:
# Assay in all cases: promoter activity interaction Z-score (Lux/OD deviation from empty-vector control); higher = stronger promoter induction by the compound
# [1] = test system: E. coli BW25113 acrABp lux reporter
# In short: (§1)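 OD600 and luminescence of E. coli BW25113 reporter cultures (40 µl LB Lennox, 384-well plates, 37°C) were measured every 30 min for 12 h. Integration ran over 0–8 h for wild type or 1–9 h for deletion strains, and wells with growth below 10% of the median were dropped. The score is the Z-transformed residual of growth-normalised luminescence fitted against a control.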
# [2] = test system: E. coli BW25113 marRABp lux reporter
# In short: as §1
# [3] = test system: E. coli BW25113 micFp lux reporter
# In short: as §1
# [4] = test system: E. coli BW25113 ompFp lux reporter
# In short: as §1
# [5] = test system: E. coli BW25113 robp lux reporter
# In short: as §1
# [6] = test system: E. coli BW25113 soxSp lux reporter
# In short: as §1
# [7] = test system: E. coli BW25113 tolCp lux reporter
# In short: as §1
# [8] = 19.1 µg/ml, genetic background: wild type
# [9] = 19.1 µg/ml, genetic background: ΔmarA
# [10] = 19.1 µg/ml, genetic background: Δrob
# [11] = 19.1 µg/ml, genetic background: ΔsoxS
# [12] = 38.3 µg/ml, genetic background: wild type
# [13] = 38.3 µg/ml, genetic background: ΔmarA
# [14] = 38.3 µg/ml, genetic background: Δrob
# [15] = 38.3 µg/ml, genetic background: ΔsoxS
# [16] = 76.6 µg/ml, genetic background: wild type
# [17] = 76.6 µg/ml, genetic background: ΔmarA
# [18] = 76.6 µg/ml, genetic background: Δrob
# [19] = 76.6 µg/ml, genetic background: ΔsoxS
# [20] = 153.1 µg/ml, genetic background: wild type
# [21] = 153.1 µg/ml, genetic background: ΔmarA
# [22] = 153.1 µg/ml, genetic background: Δrob
# [23] = 153.1 µg/ml, genetic background: ΔsoxS
compound,measurement,setting,value
Nc1ccc(C(=O)O)c(O)c1 [4-Aminosalicylic acid],promoter activity interaction Z-score,[1]; [8],-0.149 ± 0.057
same,promoter activity interaction Z-score,[1]; [9],-0.463 ± 0.94
same,promoter activity interaction Z-score,[1]; [10],-0.0648 ± 0.1
same,promoter activity interaction Z-score,[1]; [11],0.0906 ± 0.23
same,promoter activity interaction Z-score,[1]; [12],-0.194 ± 0.071
same,promoter activity interaction Z-score,[1]; [13],-0.226 ± 0.02
same,promoter activity interaction Z-score,[1]; [14],0.179 ± 0.24
same,promoter activity interaction Z-score,[1]; [15],0.221 ± 0.28
same,promoter activity interaction Z-score,[1]; [16],-0.276 ± 0.035
same,promoter activity interaction Z-score,[1]; [17],-0.0192 ± 0.31
same,promoter activity interaction Z-score,[1]; [18],-0.218 ± 0.18
same,promoter activity interaction Z-score,[1]; [19],-0.00319 ± 0.25
same,promoter activity interaction Z-score,[1]; [20],-0.212 ± 0.19
same,promoter activity interaction Z-score,[1]; [21],0.164 ± 0.025
same,promoter activity interaction Z-score,[1]; [22],0.0189 ± 0.39
same,promoter activity interaction Z-score,[1]; [23],0.952 ± 1.3
same,promoter activity interaction Z-score,[2]; [8],0.109 ± 0.4
same,promoter activity interaction Z-score,[2]; [9],0.307 ± 0.0067
same,promoter activity interaction Z-score,[2]; [10],0.19 ± 0.12
same,promoter activity interaction Z-score,[2]; [11],0.147 ± 0.18
same,promoter activity interaction Z-score,[2]; [12],0.0516 ± 0.015
same,promoter activity interaction Z-score,[2]; [13],0.172 ± 0.09
same,promoter activity interaction Z-score,[2]; [14],0.493 ± 0.39
same,promoter activity interaction Z-score,[2]; [15],0.161 ± 0.086
same,promoter activity interaction Z-score,[2]; [16],-0.0573 ± 0.025
same,promoter activity interaction Z-score,[2]; [17],-0.242 ± 0.12
same,promoter activity interaction Z-score,[2]; [18],0.384 ± 0.31
same,promoter activity interaction Z-score,[2]; [19],-0.0494 ± 0.21
same,promoter activity interaction Z-score,[2]; [20],0.642 ± 0.055
same,promoter activity interaction Z-score,[2]; [21],0.698 ± 0.021
same,promoter activity interaction Z-score,[2]; [22],0.956 ± 0.3
same,promoter activity interaction Z-score,[2]; [23],0.968 ± 0.13
same,promoter activity interaction Z-score,[3]; [8],0.127 ± 0.069
same,promoter activity interaction Z-score,[3]; [9],0.157 ± 0.12
same,promoter activity interaction Z-score,[3]; [10],0.223 ± 0.068
same,promoter activity interaction Z-score,[3]; [11],0.335 ± 0.24
same,promoter activity interaction Z-score,[3]; [12],0.103 ± 0.31
same,promoter activity interaction Z-score,[3]; [13],0.0571 ± 0.12
same,promoter activity interaction Z-score,[3]; [14],0.346 ± 0.16
same,promoter activity interaction Z-score,[3]; [15],0.348 ± 0.31
same,promoter activity interaction Z-score,[3]; [16],0.399 ± 0.11
same,promoter activity interaction Z-score,[3]; [17],0.312 ± 0.014
same,promoter activity interaction Z-score,[3]; [18],0.842 ± 0.12
same,promoter activity interaction Z-score,[3]; [19],0.567 ± 0.32
same,promoter activity interaction Z-score,[3]; [20],0.955 ± 0.34
same,promoter activity interaction Z-score,[3]; [21],0.278 ± 0.066
same,promoter activity interaction Z-score,[3]; [22],1.89 ± 0.16
same,promoter activity interaction Z-score,[3]; [23],2.24 ± 0.04
same,promoter activity interaction Z-score,[4]; [8],-0.191 ± 0.28
same,promoter activity interaction Z-score,[4]; [9],-0.0337 ± 0.042
same,promoter activity interaction Z-score,[4]; [10],0.485 ± 0.12
same,promoter activity interaction Z-score,[4]; [11],0.498 ± 0.63
same,promoter activity interaction Z-score,[4]; [12],-0.538 ± 0.33
same,promoter activity interaction Z-score,[4]; [13],0.43 ± 0.48
same,promoter activity interaction Z-score,[4]; [14],0.92 ± 0.71
same,promoter activity interaction Z-score,[4]; [15],0.203 ± 0.35
same,promoter activity interaction Z-score,[4]; [16],-0.751 ± 0.39
same,promoter activity interaction Z-score,[4]; [17],-0.414 ± 0.39
same,promoter activity interaction Z-score,[4]; [18],-0.49 ± 0.65
same,promoter activity interaction Z-score,[4]; [19],-0.5 ± 0.67
same,promoter activity interaction Z-score,[4]; [20],-0.516 ± 0.52
same,promoter activity interaction Z-score,[4]; [21],0.0436 ± 0.35
same,promoter activity interaction Z-score,[4]; [22],0.0977 ± 1
same,promoter activity interaction Z-score,[4]; [23],0.625 ± 1.1
same,promoter activity interaction Z-score,[5]; [8],-0.222 ± 0.014
same,promoter activity interaction Z-score,[5]; [9],-0.199 ± 0.69
same,promoter activity interaction Z-score,[5]; [10],-0.314 ± 0.28
same,promoter activity interaction Z-score,[5]; [11],-0.201 ± 0.76
same,promoter activity interaction Z-score,[5]; [12],-0.158 ± 0.15
same,promoter activity interaction Z-score,[5]; [13],0.308 ± 0.07
same,promoter activity interaction Z-score,[5]; [14],0.333 ± 0.35
same,promoter activity interaction Z-score,[5]; [15],0.11 ± 0.31
same,promoter activity interaction Z-score,[5]; [16],-0.0528 ± 0.63
same,promoter activity interaction Z-score,[5]; [17],-0.845 ± 0.11
same,promoter activity interaction Z-score,[5]; [18],-0.29 ± 0.49
same,promoter activity interaction Z-score,[5]; [19],-0.381 ± 0.64
same,promoter activity interaction Z-score,[5]; [20],-0.356 ± 0.24
same,promoter activity interaction Z-score,[5]; [21],0.439 ± 0.5
same,promoter activity interaction Z-score,[5]; [22],-0.252 ± 0.99
same,promoter activity interaction Z-score,[5]; [23],0.0401 ± 0.42
same,promoter activity interaction Z-score,[6]; [8],0.0858 ± 0.3
same,promoter activity interaction Z-score,[6]; [9],0.563 ± 0.097
same,promoter activity interaction Z-score,[6]; [10],0.674 ± 0.079
same,promoter activity interaction Z-score,[6]; [11],0.458 ± 0.71
same,promoter activity interaction Z-score,[6]; [12],-0.0504 ± 0.074
same,promoter activity interaction Z-score,[6]; [13],0.547 ± 0.088
same,promoter activity interaction Z-score,[6]; [14],0.688 ± 0.15
same,promoter activity interaction Z-score,[6]; [15],0.377 ± 0.54
same,promoter activity interaction Z-score,[6]; [16],0.102 ± 0.028
same,promoter activity interaction Z-score,[6]; [17],0.199 ± 0.076
same,promoter activity interaction Z-score,[6]; [18],0.581 ± 0.14
same,promoter activity interaction Z-score,[6]; [19],0.29 ± 0.88
same,promoter activity interaction Z-score,[6]; [20],-0.173 ± 0.12
same,promoter activity interaction Z-score,[6]; [21],0.349 ± 0.045
same,promoter activity interaction Z-score,[6]; [22],0.403 ± 0.16
same,promoter activity interaction Z-score,[6]; [23],0.259 ± 0.95
same,promoter activity interaction Z-score,[7]; [8],-0.487 ± 1.9
same,promoter activity interaction Z-score,[7]; [9],-1.05 ± 0.26
same,promoter activity interaction Z-score,[7]; [10],1.71 ± 2
same,promoter activity interaction Z-score,[7]; [11],-0.0483 ± 0.2
same,promoter activity interaction Z-score,[7]; [12],-0.154 ± 1.3
same,promoter activity interaction Z-score,[7]; [13],-0.0748 ± 0.1
same,promoter activity interaction Z-score,[7]; [14],0.149 ± 0.17
same,promoter activity interaction Z-score,[7]; [15],0.687 ± 1.6
same,promoter activity interaction Z-score,[7]; [16],-0.119 ± 0.018
same,promoter activity interaction Z-score,[7]; [17],-0.241 ± 0.77
same,promoter activity interaction Z-score,[7]; [18],1.64 ± 0.41
same,promoter activity interaction Z-score,[7]; [19],-0.423 ± 0.15
same,promoter activity interaction Z-score,[7]; [20],0.606 ± 0.32
same,promoter activity interaction Z-score,[7]; [21],0.0837 ± 0.18
same,promoter activity interaction Z-score,[7]; [22],0.207 ± 0.77
same,promoter activity interaction Z-score,[7]; [23],1.76 ± 0.4
